Results: PubChem BioAssay (NCI)
This is part of a sample that, as a whole, favours compounds with a hit. Of some 83,000 tested, about 20% had one in any assay.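 Each cell line was grown in a 96-well plate and treated with one concentration of compound for 48 hours. Values below 10 were considered active.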 A number with no mark means an inactive call. The source made the active and inactive calls.

Tests used:
Test in all cases: NCI-60 one-dose screen, 48 h (100 = growth as untreated, 0 = no growth, -100 = all killed)
Details in all cases: 10 µM unless noted
[1] = test system: SN12C renal
[2] = test system: UO-31 renal
[3] = test system: TK-10 renal
[4] = test system: ACHN renal
[5] = test system: A498 renal
[6] = test system: CCRF-CEM leukemia
[7] = test system: SR leukemia
[8] = test system: RPMI-8226 leukemia
[9] = test system: OVCAR-8 ovarian
[10] = test system: OVCAR-5 ovarian
[11] = test system: OVCAR-4 ovarian
[12] = test system: SK-OV-3 ovarian
[13] = test system: IGROV1 ovarian
[14] = test system: OVCAR-3 ovarian
[15] = test system: HS 578T breast
[16] = test system: NCI/ADR-RES ovarian
[17] = test system: MOLT-4 leukemia
[18] = test system: EKVX NSCLC
[19] = test system: CAKI-1 renal

SMILES | growth [1] | growth [2] | growth [3] | growth [4] | growth [5] | growth [6] | growth [7] | growth [8] | growth [9] | growth [10] | growth [11] | growth [12] | growth [13] | growth [14] | growth [15] | growth [16] | growth [17] | growth [18] | growth [19]
Cc1cccc(/C=N/Nc2cc(C)c3cccc(C)c3n2)n1 | 94.6% | 76.5% | 111% | 92.1% | 97.7% | 74% | 47.2% | 60.8% | 83.3% | 94.3% | 90.2% | 115% | 96.7% | 102% | 108% | 84.5% | – | – | –
CC(=O)Nc1nc(N)nc(NC(C)=O)c1N=O | 106% | 93.3% | 114% | 104% | 118% | 112% | 100% | 118% | 109% | 108% | 127% | 103% | 131% | – | 104% | 97.2% | 113% | – | –
CCCCN(CCCC)C(=N)c1ccnc2ccccc12 | 113% | 89.7% | 105% | 109% | – | – | – | 83.1% | 110% | 104% | 94% | 112% | 98.3% | 104% | – | 110% | 42.6% | 104% | 108%
COc1cccc(-c2cc3c(O)cc(C#N)cc3[nH]2)c1 | 66.1% | 106% | 97.9% | 87.6% | 71.7% | – | – | 36.1% | 106% | 94.7% | 83.7% | 108% | 103% | 114% | 43.6% | 89.2% | 81.8% | 77.8% | 88.4%
O=C(NCc1cn(Cc2cccc(Oc3ccccc3)c2)nn1)c1cccnc1Nc1ccc(F)cc1 | 44.4% | 59.3% | 83.8% | 72.3% | 26.5% | – | – | – | 67.2% | 89.3% | 86.1% | 52.2% | 79.4% | 35.9% | 76.7% | 31.7% | – | 61.8% | 53.9%
COc1cc(C(=O)/C=C/c2ccc3nc(-c4cc(F)cc(F)c4)sc3c2)cc(OC)c1OC | 93% | 88.8% | 100% | 88.1% | 98.1% | – | 103% | 90.7% | 104% | 97.1% | 107% | 94.5% | 96.6% | 112% | 93.1% | 98.7% | – | 110% | 104%
C=C1C(=O)O[C@@H]2[C@@H]3O[C@@](C)(CC/C=C(\C)CCC[C@@H]2C)[C@H](O)C[C@@H]13 | 47.3% | 45% | 32% | 51.9% | 66.8% | – | – | 7.48% (active) | 35% | 97.5% | 70.1% | 92% | 42.3% | – | 72.1% | 37.5% | 16.8% | 76.3% | 39%
CN(CCCCCl)P(=O)(OCc1ccc([N+](=O)[O-])o1)C(F)(F)C[C@H](NC(=O)CNC(=O)c1ccc(N=[N+]=[N-])cc1)C(=O)NCCc1ccc(O)cc1 (stereo partly specified) | 95.2% | 84.7% | 121% | 106% | 104% | – | 9.22% (active) | 87.3% | 107% | 123% | 95.2% | 113% | 84.3% | 109% | 84.4% | 103% | 74.7% | 102% | –
Cc1ccc(S(=O)(=O)/C(=C\c2ccc(Cl)cc2)C(=O)c2ccccc2)cc1 | 98.9% | 90.1% | – | 109% | – | 97.7% | 105% | 103% | 107% | 114% | 107% | 96.9% | 109% | 119% | 119% | 104% | 99.1% | – | 87.3%
Oc1ccc(Cl)cc1-c1cc(-c2ccc(F)cc2)n[nH]1 | 66.6% | 37.5% | 114% | 74.3% | 69.6% | – | – | 28.2% | 73.4% | 83.6% | 25.3% | 74.8% | 40% | 49.8% | 65.4% | 66.4% | – | 50.6% | 50.4%
